Measurements from paper PMC4336329 (PLoS ONE, 2015).
In all, about 310,000 compounds went through this assay and about 14,000 (4.5%) showed an effect of 50% or more. The effect is printed as a negative number. The entries come from a sample that favours strong results as a whole.

These compounds were tested against human ether-à-go-go-related gene (hERG) potassium channel (human, UniProt Q12809) (assay: primary screen, population patch clamp on CHO cells stably expressing hERG; higher = less effect of the substance).
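Note: peak tail current of the secondary pulse compared with the same well before compound.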

human ether-à-go-go-related gene (hERG) potassium channel, sequence (Q12809 whole entry, looked up): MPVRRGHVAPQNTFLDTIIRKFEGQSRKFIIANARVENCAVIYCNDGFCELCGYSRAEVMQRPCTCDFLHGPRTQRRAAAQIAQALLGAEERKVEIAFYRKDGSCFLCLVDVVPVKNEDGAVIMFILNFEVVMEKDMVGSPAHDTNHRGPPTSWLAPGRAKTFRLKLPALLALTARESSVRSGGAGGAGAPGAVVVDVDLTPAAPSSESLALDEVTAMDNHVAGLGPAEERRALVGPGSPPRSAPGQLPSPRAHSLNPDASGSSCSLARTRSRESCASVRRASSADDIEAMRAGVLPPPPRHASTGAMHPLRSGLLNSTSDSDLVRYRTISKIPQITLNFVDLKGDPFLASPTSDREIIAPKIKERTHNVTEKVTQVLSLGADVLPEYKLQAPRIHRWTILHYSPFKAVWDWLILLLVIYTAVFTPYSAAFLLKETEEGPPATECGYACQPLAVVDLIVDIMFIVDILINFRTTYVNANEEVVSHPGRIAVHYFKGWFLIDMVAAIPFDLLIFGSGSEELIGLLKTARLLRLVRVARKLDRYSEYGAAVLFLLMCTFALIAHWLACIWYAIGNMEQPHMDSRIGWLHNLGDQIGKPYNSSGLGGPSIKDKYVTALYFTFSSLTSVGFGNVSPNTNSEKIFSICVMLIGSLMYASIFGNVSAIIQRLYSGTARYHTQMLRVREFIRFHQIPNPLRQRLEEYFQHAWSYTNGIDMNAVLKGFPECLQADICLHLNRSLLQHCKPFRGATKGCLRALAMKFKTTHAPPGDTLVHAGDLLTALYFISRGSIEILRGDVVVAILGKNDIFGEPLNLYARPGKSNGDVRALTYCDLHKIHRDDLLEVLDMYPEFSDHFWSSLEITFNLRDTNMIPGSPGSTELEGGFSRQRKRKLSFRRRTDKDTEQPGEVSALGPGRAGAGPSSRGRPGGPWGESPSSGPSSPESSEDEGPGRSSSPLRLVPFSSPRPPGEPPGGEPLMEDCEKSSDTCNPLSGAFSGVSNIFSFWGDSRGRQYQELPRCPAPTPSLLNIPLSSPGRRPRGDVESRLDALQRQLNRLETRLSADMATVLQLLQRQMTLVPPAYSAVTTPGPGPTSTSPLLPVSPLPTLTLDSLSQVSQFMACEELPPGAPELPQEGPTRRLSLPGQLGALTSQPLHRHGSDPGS

SMILES	hERG current change (%, negative = inhibition) at 10uM [%]
O=C(NNc1ncnc2c1cnn2-c1ccc(F)cc1)c1cccs1	6.55
CS(=O)(=O)NC1CCN(Cc2ccccc2)CC1	-2.95
COC(=O)C1=C(C)N(c2ccc(C)c(C)c2)/C(=C/c2cccs2)C1=O	-17.7
CCOc1ccccc1CN1CCN(CC2=Cc3cc(OC)ccc3OC2)CC1CCO (centres unmarked)	-83.3
COc1ccc(CN(C)C(=O)COC(=O)c2c(-c3ccccc3Cl)noc2C)cc1	-15.1
CCC12CN3CCN(CC(C3)/C1=N/NC(N)=O)C2	21
O=C(O)Cc1sc(Nc2ccccc2)nc1-c1ccc(Cl)cc1	14.6
COc1ccc(C(=O)C2CCN(CC(=O)Nc3ccccc3F)CC2)cc1	-17.2
Cc1csc2ncnc(NCCc3ccccn3)c12	-22.4
COc1ccc(CN2CCN(S(=O)(=O)c3ccc(F)cc3)CC2)cc1OC.O=C(O)C(=O)O	7.33
COc1ccc(CCN2CC(C(=O)N(C)CCOc3ccccc3)CCC2=O)cc1 (centres unmarked)	-57.2
CCOC(=O)C1(CCOc2ccccc2)CCN(Cc2cccc(OC)c2O)CC1	-70.5
COc1cc(OC)cc(C(=O)NCC(=O)OCC(=O)C(C)(C)C)c1	16.6
O=C(NCC12CC3CC(C1)CC(CNC(=O)N1CCCC1)(C3)C2)N1CCCC1	-3.73
O=C(NCCc1cccc(Cl)c1)c1cc([N+](=O)[O-])ccc1Cl	-51
Cc1ccc(S(=O)(=O)N2C(=O)CCC2C(=O)Nc2ccc3c(c2)OCCO3)cc1 (centres unmarked)	10.6
Cn1cccc1/C=C1\SC(=S)N(NC(=O)c2ccccc2Cl)C1=O	1.91
CSc1nc2ccc(NS(=O)(=O)c3ccc(CNC(C)=O)cc3)cc2s1	-0.24
O=C(NCCN1CCOCC1)c1cccc(S(=O)(=O)Nc2ccc(F)cc2)c1	-5.27
COc1ccc(-c2nn(-c3ccccc3)cc2CNCCN2CCOC2=O)c(F)c1	-11.9
COc1ccc(-c2ncc(CN3CCN(CCC(C)C)C(CCO)C3)cn2)cc1 (centres unmarked)	-43.4
COc1ccc(/C=C/C(=O)O)cc1S(=O)(=O)NCC1CCCO1 (centres unmarked)	14.1

SMILES	hERG current change (%, negative = inhibition) at 10uM [%]
COc1ccc(C(=O)Oc2cc(N)n(S(=O)(=O)c3ccccc3)n2)cc1	-7.73
O=S(=O)(c1ccc(F)cc1)N1CCN=C1SCc1cccnc1	-27.6
O=[N+]([O-])c1cccc(/C=N/n2c(C3CCCCC3)n[nH]c2=S)c1	11.9
Cc1cc(C)c(S(=O)(=O)NCC2CCC(C(=O)NCCCN3CCC(C)CC3)CC2)c(C)c1 (centres unmarked)	-77.2
Cc1cc(Nc2ccc(F)c(Cl)c2)n2nc(C)nc2n1	-18
Cc1ccc(OCC(=O)N/N=C\c2ccco2)c(C)c1	-38
FC(F)(F)c1ccc2c(c1)ncn2C1CCN(Cc2nnnn2C2CCCCC2)CC1	-59.6
Cc1c(NC(=O)COc2cccc(Cl)c2Cl)c(=O)n(-c2ccccc2)n1C	-71.4
CCOc1ccc(/C=N/NC(=O)c2csc(C)c2C)c(OCC)c1	6.43
COc1ccccc1CNC(=O)Cn1cnnn1	14.5
O=C(Nc1ccc2c(c1)nc1n2CCCCC1)c1cc(S(=O)(=O)N2CCOCC2)ccc1Cl	-15.5
Cc1ccccc1NC(=O)CN1C(=O)CSc2ccccc21	17.3
COc1ccc(S(=O)(=O)N2CCCN(CC(=O)Nc3ccc(OC)c(Cl)c3)CC2)cc1	-33.3
COc1ccc(-c2[nH]ncc2CN2CCCC(C(=O)c3ccc(OC)cc3OC)C2)cc1 (centres unmarked)	-65
CCOC(=O)n1n[n+]([O-])c2ccccc21	35.5
NC(=S)Cc1ccc(Cl)cc1Cl	18.8
CCCCNCCOCCOc1ccc(C)cc1Br.O=C(O)C(=O)O	-32.1
CN(C)c1ccc(/C=N/NC(=O)c2sccc2-n2cccc2)cc1	12.2
COc1ccc(C(=O)N2CCN(c3cccc(Cl)c3)CC2)cc1S(=O)(=O)NC1CC1	-63.5
COc1ccc(-[n+]2c(C)cc(/C=C3\Sc4ccccc4N3C)cc2C)cc1.[I-]	-60.2
Nc1nc(-c2ccccc2)c(-c2ccccc2)s1	-2.18
COCCN1CCC(CNCc2cn(-c3cc(C)ccc3C)nc2-c2ccccc2)C1 (centres unmarked)	-18
